Reference: PubChem BioAssay
Active and inactive are the calls of the source.

Experiments:
[1] = compound effects on lung adenocarcinoma cell viability – A549, calcein-AM fluorescence, 48 h, basal, profiling panel (AID 1162); settings: higher = more signal
[2] = compound effects on differentiated 3T3-L1 adipocyte viability – cell-based, 3T3-L1 adipocytes, calcein-AM fluorescence, 48 h, basal, profiling panel (AID 1163); settings: 3T3-L1 adipocytes viability, higher = more signal
[3] = compound effects on hepatocellular carcinoma cell viability – HepG2, calcein-AM fluorescence, 48 h, basal, profiling panel (AID 1164); settings: higher = more signal
[4] = compound effects on multiple myeloma cell viability – MM1S, calcein-AM fluorescence, 48 h, basal, profiling panel (AID 1165); settings: higher = more signal;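 further: viability of MM1S multiple myeloma cells under basal unstimulated conditions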
[5] = calcein-AM signal in unstimulated myeloma cells – cell-based, calcein-AM fluorescence, 48 h, PK04 Diversity Set, profiling panel (AID 1166); settings: RPMI8226 myeloma viability, higher = more signal;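 further: cells grown under basal conditions without added stimulus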
[6] = JC-1 mitochondrial signal, unstimulated HepG2 cells – cell-based, JC-1 fluorescence, 24 h, 100 nL compound, profiling panel (AID 1167); settings: HepG2 mitochondrial potential, higher = more signal
[7] = JC-1 mitochondrial signal, unstimulated adipocytes – cell-based, JC-1 fluorescence, 3T3-L1 adipocytes, 24 h, 100 nL compound, profiling panel (AID 1168); settings: JC-1 mitochondrial fluorescence, higher = more signal, called active from +8 up or from −8 down
[8] = JC-1 mitochondrial signal, unstimulated myeloma cells – cell-based, JC-1 fluorescence, RPMI8226, 24 h, 100 nL compound, profiling panel (AID 1169); settings: JC-1 mitochondrial potential fluorescence, higher = more signal
[9] = JC-1 mitochondrial signal, unstimulated MM1S myeloma – cell-based, JC-1 fluorescence, 24 h, 100 nL compound, profiling panel (AID 1170); settings: MM1S mitochondrial potential, higher = more signal
[10] = resazurin metabolic signal in A549 cells – cell-based, resazurin fluorescence, 24 h, PK04 Diversity Set, profiling panel (AID 1171); settings: A549 viability, higher = more signal, called active from +8 up or from −8 down
Further: test concentration not given here.

Structure (SMILES) | z-score [1] | z-score [2] | z-score [3] | z-score [4] | z-score [5] | z-score [6] | z-score [7] | z-score [8] | z-score [9] | z-score [10]
CC[C@H]1C2=C3C(CC[C@H]4C(OCc5ccc(F)cc5C(F)(F)F)OC[C@](C)([C@@H]34)N(C(=O)OC(C)(C)C)C2)C(COC)C1COC (stereo not given in full) | -0.266 | -0.851 | 0.309 | 0.0661 | -0.307 | 1.38 | -0.159 (inactive) | -0.182 | -1.53 | -0.515 (inactive)
[N-]=[N+]=NCc1ccccc1C[C@@]1(C(=O)NCc2ccccc2)N=C(c2ccc(OCCCO)cc2)O[C@@H]1c1ccccc1N=[N+]=[N-] | 0.0629 | -1.67 | -0.236 | -2.78 | -3.5 | 0.917 | 0.898 (inactive) | -1.11 | -1.24 | -0.0617 (inactive)
CC(CO)N1C(=O)[C@@H]2[C@H]3C(=O)OCC=C[C@H]3OC23C=CCN(Cc2ccccc2)C(=O)[C@@H]13 (stereo not given in full) | -0.0849 | 0.847 | -1.35 | 1.17 | 0.0239 | -0.378 | 0.508 (inactive) | -0.0286 | 0.491 | 0.881 (inactive)
COc1ccc(NC(=O)O[C@H]2[C@H](OC(=O)Nc3ccccc3)[C@H](OC(=O)Nc3ccccc3)[C@@H](OC)O[C@@H]2CO)cc1 | -0.985 | 0.998 | -1.29 | -2.7 | -2.72 | -0.186 | -0.0233 (inactive) | -0.339 | -0.261 | -1.44 (inactive)
CC(C)(C)OC(=O)CC[C@]1(C(=O)NCc2ccccc2)N=C(c2ccc(OCCCO)cc2)O[C@H]1c1ccccc1CN=[N+]=[N-] | 0.858 | -0.0665 | 2.17 | -0.863 | 0.213 | 1.17 | 0.0993 (inactive) | -0.518 | -0.773 | -0.768 (inactive)
CCCCCCCCCCC(O)C1C=CC2C(=O)N(C)C(=O)C2N1Nc1ccc([N+](=O)[O-])cc1[N+](=O)[O-] (stereo not given) | -0.783 | -0.801 | -1.2 | -3.69 | -4.05 | 0.693 | -1.21 (inactive) | -0.935 | -1.8 | -0.283 (inactive)
COC(=O)[C@@]1(Cc2ccc(F)cc2)[C@H]2c3cc(C(=O)N4CCCC4)n(CCc4ccc(O)c(O)c4)c3C[C@H]2CN1C(=O)c1ccccc1 | 0.863 | -0.0428 | 0.609 | -3.48 | -4.2 | 0.54 | -0.461 (inactive) | -0.788 | -1.59 | 0.0195 (inactive)
C=C(/C(=C/C[C@H](OC(=O)c1ccncc1)c1ccc(CO)o1)c1cc(C(=O)OC)ccc1OC)C(C)C | -0.762 | -0.0308 | -1.15 | -1.26 | -0.524 | -0.133 | -1.63 (inactive) | -0.324 | -0.251 | -0.18 (inactive)
C=CCOC(=O)[C@H]1[C@@H]2C(=O)O[C@@H](c3ccccc3)[C@@H](c3ccccc3)N2[C@@H](c2ccc(OCCOC(=O)[C@H]3C[C@H]4C(=O)N[C@@H](CC(C)C)C(=O)N4[C@H]3c3cccc(OCCO)c3)cc2)[C@]12C(=O)Nc1ccc(I)cc12 | -0.681 | 0.329 | 0.281 | -1.15 | -0.0034 | 1.69 | 0.681 (inactive) | -0.762 | -0.7 | -0.0975 (inactive)
CCOC(=O)C[C@H]1[C@H](OC(=O)c2ccccc2-c2ccccc2)[C@@H](NC(=O)C2CCCCC2)c2cc(OCCCO)ccc2N1C(=O)Cc1ccc(OC)cc1 | 0.544 | 0.744 | 0.43 | -0.524 | -0.593 | 0.908 | -0.388 (inactive) | -0.285 | -0.663 | 0.361 (inactive)
COCCOC(=O)N1C(=O)[C@@]2(c3cc(C#CC4=CCCCC4)ccc31)[C@H](c1ccc(OCCO)cc1)N1[C@H](c3ccccc3)[C@H](c3ccccc3)OC(=O)[C@H]1[C@@H]2C(=O)N1CCN(c2ncccn2)CC1 | -0.471 | 1.18 | 0.47 | -0.759 | -0.774 | 0.955 | 1.46 (inactive) | -0.333 | -1.01 | 0.468 (inactive)
Cn1cccc1C(O)C1C=CC2C(=O)NC(=O)C2N1Nc1ccc(Cl)cc1Cl (stereo not given) | -0.924 | -0.457 | -1.5 | -3.45 | -2.24 | -2.72 | -1.36 (inactive) | -0.929 | 0.234 | -0.299 (inactive)
CN1C(=O)C2C=CC(C(O)COCc3ccccc3)N(N(c3ccccc3)c3ccccc3)C2C1=O (stereo not given) | 1.52 | -1.5 | 0.688 | -3.79 | -3.67 | 0.0589 | -1.12 (inactive) | -0.974 | -1.34 | 0.419 (inactive)
CCOC(=O)C[C@H]1[C@H](OC(=O)c2ccc(C(=O)c3ccccc3)cc2)[C@@H](NC(=O)Cc2ccc(OC)cc2)c2cc(OCCCO)ccc2N1C(=O)c1ccccc1 | 0.0281 | -0.005 | 0.544 | -0.272 | -0.399 | 0.425 | -0.386 (inactive) | 0.428 | -0.107 | 0.69 (inactive)
